High-throughput results as filed in PubChem BioAssay.
Only some compounds are listed: those with a hit (about 1.6% of all), similar ones and a draw of the others.
Akt phos inh: HTS Assay for Inhibitors of Akt Phophorylation: Primary Screen | Neuro2A IGF-stimulated pAkt S473 HTRF, 20 min; stronger effect = lower value | activity change, % for hits at 50 µM | hit rate 0.32% among 360,000 | AID 651550, 2012; in the data active = activity change below about -80%; inconclusive = mostly about -51% to -80%; also: % is scaled to controls: 0 for no effect and ±100 for the full control effect
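Neuro2A cells in DMEM with 0.5% FBS, overnight at 37 deg C, given compound at single 50 µM final, then IGF (6 nM final) for 20 min at 37 deg C. Lysed; phospho-Akt Ser473 by HTRF after 24 h, 665/615 ratio.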
gsp antag: qHTS for Antagonists of gsp, the Etiologic Mutation Responsible for Fibrous Dysplasia/McCune-Albright Syndrome: qHTS; Potency, µM (titrated, usually from 76.9 µM), inactives show at the top dose activity change, negative = inhibition, most hits filed as inhibitors; gsp-mutant cells, cAMP HTRF, 30 min; hit rate 0.4% among 340,000; calls by dose curve; cell line not stated here;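 also: intracellular cAMP measured with PDE inhibitor Ro 20-1724 present during compound exposure; potency is read from the fitted curve at half-maximal effect; % is scaled to controls: 0 for no effect and ±100 for the full control effect; nearly all actives have a fitted effect of over 65% in size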
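HTRF cAMP measurement after 30 min RT detection following 30 min, 37C compound treatment alongside […] (added as 300 uM solution) in G418-selected cells seeded at 2000/well and grown 16–24 h.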
hERG WT inh: qHTS for Inhibitors of KCHN2 3.1: Wildtype qHTS | AID 720551, 2013 | U2OS, BacMam KCNH2, thallium flux FluxOr; stronger effect = lower value | hit rate 0.37% among 340,000 | Voltage-gated inwardly rectifying potassium channel KCNH2 (Homo sapiens), Q12809 | activity change, % at 1.84 µM;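 active = maximum activity change below -70%; inconclusive = maximum activity change between -70% and -50%; inactive = maximum activity change above -50%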; also: % is scaled to controls: 0 for no effect and ±100 for the full control effect
Target sequence (Q12809 whole entry, looked up): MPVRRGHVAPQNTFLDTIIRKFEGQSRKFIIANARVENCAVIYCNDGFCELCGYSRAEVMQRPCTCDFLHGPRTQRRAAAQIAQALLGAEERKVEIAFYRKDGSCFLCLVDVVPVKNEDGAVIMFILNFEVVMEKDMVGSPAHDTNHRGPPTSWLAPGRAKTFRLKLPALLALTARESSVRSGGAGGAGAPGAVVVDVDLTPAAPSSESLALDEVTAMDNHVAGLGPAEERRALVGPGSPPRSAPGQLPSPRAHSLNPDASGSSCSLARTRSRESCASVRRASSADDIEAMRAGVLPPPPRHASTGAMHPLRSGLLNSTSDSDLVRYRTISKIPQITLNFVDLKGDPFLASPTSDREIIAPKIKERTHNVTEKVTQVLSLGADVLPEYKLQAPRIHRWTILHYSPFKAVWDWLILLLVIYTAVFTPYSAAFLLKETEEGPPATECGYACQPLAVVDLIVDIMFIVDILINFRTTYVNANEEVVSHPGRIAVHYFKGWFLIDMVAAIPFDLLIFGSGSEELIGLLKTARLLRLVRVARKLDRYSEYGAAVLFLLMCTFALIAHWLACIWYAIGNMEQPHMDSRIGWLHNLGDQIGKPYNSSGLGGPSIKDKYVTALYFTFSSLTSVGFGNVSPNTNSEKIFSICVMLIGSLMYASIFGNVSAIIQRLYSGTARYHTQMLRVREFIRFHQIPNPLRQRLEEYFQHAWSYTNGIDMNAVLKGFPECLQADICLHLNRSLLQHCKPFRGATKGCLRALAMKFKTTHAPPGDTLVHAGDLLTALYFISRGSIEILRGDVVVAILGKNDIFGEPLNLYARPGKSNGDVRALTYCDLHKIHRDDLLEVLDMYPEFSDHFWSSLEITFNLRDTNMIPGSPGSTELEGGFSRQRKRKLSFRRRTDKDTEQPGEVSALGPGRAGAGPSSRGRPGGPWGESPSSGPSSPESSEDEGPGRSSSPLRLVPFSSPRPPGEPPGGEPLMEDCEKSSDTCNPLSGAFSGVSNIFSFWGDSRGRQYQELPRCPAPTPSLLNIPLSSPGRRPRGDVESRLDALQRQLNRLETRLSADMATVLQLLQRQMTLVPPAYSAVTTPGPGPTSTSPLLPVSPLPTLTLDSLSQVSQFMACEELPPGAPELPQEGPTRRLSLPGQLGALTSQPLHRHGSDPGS
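U2OS cells transduced with wild-type KCNH2 virus are loaded with FluxOr dye for 45 min, and thallium flux is measured in kinetic reads before and after stimulation buffer. Rate constants are normalized to DMSO controls.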
KCNH2 3.1 block: qHTS for Inhibitors of KCHN2 3.1: Mutant qHTS. U2OS KCNH2 3.1, thallium flux FluxOr; stronger effect = lower value. hit rate 0.95% among 340,000. AID 720553, 2013. activity change, % (tested at about 1.8 µM);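 active = maximum activity change below -70%; inconclusive = maximum activity change from -70% to -50%; inactive = maximum activity change above -50%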;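 also: thallium influx rate constant from kinetic fluorescence after stimulation buffer; % is scaled to controls: 0 for no effect and ±100 for the full control effect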
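Steps: virus added to U2OS suspension (4 h, RT, dark); medium with 10% FBS added, cells plated, 37 C overnight; FluxOr/Red40 loading buffer 45 min RT; stimulation buffer, 2 min kinetic read; rate constant normalized.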
gsp ag: qHTS for Agonist of gsp, the Etiologic Mutation Responsible for Fibrous Dysplasia/McCune-Albright Syndrome: qHTS. gsp mutant cells, cAMP HTRF, 30 min. Potency, µM (highest dose often 76.9 µM), without a hit: top-dose activation (cAMP increase), most hits filed as activators. hit rate 0.13% among 340,000. AID 624287, 2012; active = well fitted activation curve with a large enough effect; inconclusive = small, poorly fitted or top-dose-only effect, or another doubt; inactive = no such curve, though single readings can be large or run the other way; cell line not stated here;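 also: phosphodiesterase inhibitor Ro 20-1724 added with compounds to block cAMP breakdown; potency is read from the fitted curve at half-maximal effect; nearly all actives have a fitted effect of over 60% in size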
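Cells in DMEM/10% FBS with G418 were pretreated with compounds in DMSO plus […] (300 uM stock) for 30 min at 37C. cAMP was measured by HTRF (cAMP-d2 plus anti-cAMP antibody-K) after 30 min at room temperature.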
GRP78 ERSR act: qHTS for Inducers of the Endoplasmic Reticulum Stress Response (ERSR) in Human Glioma: qHTS. U87-MG GRP78 promoter luciferase reporter, 16 h. Potency, µM, for the others: at the highest dose activation, actives largely listed as activators. AID 602332, 2012. hit rate 0.02% among 420,000; active = well fitted activation curve with a large enough effect; inconclusive = small, poorly fitted or top-dose-only effect; inactive = no such curve, though single readings can be large or run the other way; also: potency is read from the fitted curve at half-maximal effect; series mostly up to about 76 µM; % of control where 0% means no effect; nearly all actives have a fitted effect of over 35% in size
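ERSR induction read as luciferase luminescence (Bright-Glo, 10 min at room temperature) in stably transfected human U87-MG glioma cells exposed to compounds for 16 h, using GRP78 as sensor.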
* marks the source's active call; other numbers are inactive results; i = inactive; ? = inconclusive; / = not tested or not shown; [ ] = remark or other dose.

SMILES	Akt phos inh	gsp antag	hERG WT inh	KCNH2 3.1 block	gsp ag	GRP78 ERSR act
COc1ccccc1N1CCN(Cc2ccccc2Cl)CC1	i	10.6%	0.7	5.4	-2.3%	0.5%
COc1ccc(-n2c(/C=C/c3ccc(O)cc3)nc3ccccc3c2=O)cc1	i	?	-92.5*	-21.7	-10.9%	-1.7%
O=C(CN1CCCCC1)NCC(=O)Nc1ccc(Br)cc1C(=O)c1ccccc1	i	4.4%	-35.6	-77.9*	-6.0%	-5.5%
NC[C@@H](CC(=O)O)c1ccc(Cl)cc1	/	/	/	/	/	-3.7%
CCN(CC)CC(=O)Nc1ccc(Cl)cc1C(=O)c1ccccc1	i	-10.7%	3.3	13.2	-9.6%[15.4 µM]	-4.4%
Cc1nc2cc(C(F)(F)F)ccc2n1C1CCN(Cc2nnnn2CCc2ccccc2)CC1	i	-10.1%	-6.7	-80.6*	0.0%	-6.2%
CS(=O)(=O)c1ccc(C2=C(CNC(=O)c3cccnc3)[C@H]3CC[C@@H](C2)N3Cc2ccco2)cc1	i	/	-13.3	-23.2	27.9%	-1.5%
CCc1cc(OC)c(CC(C)N)cc1OC (stereo unspecified)	/	/	/	/	/	-2.6%
O=C(NCC1=C(c2ccc3ccccc3c2)C[C@@H]2CC[C@H]1N2Cc1ccco1)c1nccs1	i	/	11.2	-38.5	-59.3%	-1.5%
CCOC(=O)c1ccc(N2C(=O)CC(N3CC=C(c4ccc(F)cc4)CC3)C2=O)cc1 (stereo unspecified)	i	4.8%	-3.1	12.5	-4.7%	-1.0%
CC(=O)C1C(N2CC2)CC2C3CC=C4CC(O)CCC4(C)C3CCC21C (stereo unspecified)	i	-0.5%	-0.4	-41.1	16.9%	5.8%
COc1ccccc1N1CCN(Cc2ccc(Br)cc2)CC1	i	-1.2%	18.7	-75.8*	?	-3.4%
CCCOC(=O)c1c(N)n(Cc2cccs2)c2nc3ccccc3nc12	-115.0%*	9.0%	-12.6	3.3	-32.5%	-3.3%
FC(F)(F)c1ccc2c(c1)nnn2C1CCN(Cc2nnnn2Cc2ccccc2)CC1	i	-12.7%	-28.4	-76.1*	29.0%	-1.0%
Cc1cccc(C(=O)NC2CC3CCCC(C2)N3Cc2ccccc2)c1 (stereo unspecified)	i	5.7%	42.4	-39.8	-46.8%	-3.7%
O=C(C1CC(=O)N(C2CCCCC2)C1)N1CCC2(CC1)OCCO2 (stereo unspecified)	-109.8%*	10.7%	3.3	0.4	-11.4%	1.6%
Cc1ccc(Cn2nnnc2CN2CCC(n3nnc4cc(C(F)(F)F)ccc43)CC2)cc1	i	15.8%	?	-92.8*	12.5%	-4.3%
CS(=O)(=O)c1ccc(C2=C(CNC(=O)c3ccncc3)[C@H]3CC[C@@H](C2)N3Cc2ccccc2)cc1	i	/	?	-91.1*	-131.0%	-5.0%
Cc1ccc2c(c1)[C@]13CCCC[C@@H]1[C@@H](C2)N(C)CC3	/	/	/	/	/	-2.7%
O=C1CC(C(=O)N2CCC3(CC2)OCCO3)CN1CCc1ccccc1 (stereo unspecified)	i	-0.7%	-0.4	2.6	11.3%	-5.4%
C[C@@H]1C(=O)O[C@@H]2C[C@]34[C@H]5C[C@@H](C(C)(C)C)[C@@]36[C@@H](OC(=O)[C@@H]6O)O[C@@]4(C(=O)O5)[C@@]12O	/	/	/	/	/	-1.8%
NCC(CC(=O)O)c1ccc(Cl)cc1 (stereo unspecified)	-108.5%*	11.1%	9.3	-5.4	-15.3%	0.6%
Cc1cc(/C=C/c2cccc3sc(C)[n+](CCCCI)c23)ccc1N(CCCl)CCCl	/	/	/	/	/	-9.1%
NC(=O)c1ccc(OCCC(O)N2CC=C(c3ccc(F)cc3)CC2)cc1 (stereo unspecified)	i	-4.4%	71.9	-72.7*	/	-0.1%
CS(=O)(=O)c1ccc(C2=C(CNC(=O)c3nccs3)[C@H]3CC[C@@H](C2)N3CCOc2ccccc2)cc1	i	/	?	-78.2*	-44.1%	-5.3%
SMILES	Akt phos inh	gsp antag	hERG WT inh	KCNH2 3.1 block	gsp ag	GRP78 ERSR act
COc1cc(CC(C)N)c(OC)cc1C (stereo unspecified)	/	/	/	/	/	4.4%
CCOC(=O)c1cccc(C2=C(CNC(=O)c3ccc([N+](=O)[O-])cc3)[C@H]3CC[C@@H](C2)N3Cc2ccccc2)c1	i	/	-76.0*	-113.1*	9.1%	-3.8%
O=C(CN1CCN(CCO)CC1)Nc1ccc(Cl)cc1C(=O)c1ccccc1	i	9.8%	-22.8	-86.8*	-26.2%	-3.4%
O=c1c2ccccc2nc(/C=C/c2ccc(O)cc2)n1-c1ccc(O)cc1	i	-11.9%	1.7	16.9	22.4%	-6.6%
CN1CCN(CC(=O)Nc2ccc(Cl)cc2C(=O)c2ccccc2)CC1	i	2.9%	?	-77.6*	?	-5.6%
CN(CC(=O)Nc1cccc(F)c1)CC(=O)Nc1cccc(S(=O)(=O)N(C)c2ccccc2)c1	i	50.1µM*	10.1	-7.9	-0.9%[15.4 µM]	-4.6%
O=C(COc1ccccc1)Nc1ccc(Cl)cc1C(=O)c1ccccc1	i	-4.4%	-3.1	-6.3	19.0%	-2.0%
CC[C@H](OC(C)=O)C(C[C@H](C)NC)(c1ccccc1)c1ccccc1	/	/	/	/	/	-6.0%
CC1(C)CC/C(=C\c2ccc(Cl)cc2)C1(O)Cn1cncn1 (stereo unspecified)	/	/	/	/	/	-3.4%
CCN(c1ccc(C(O)(C(=O)OC)C(F)(F)F)cc1)S(=O)(=O)c1ccccc1 (stereo unspecified)	-125.4%*	-17.1%	4.7	-7.6	0.3%	-2.4%
CCOC(=O)C(O)(c1ccc(N(CC)S(=O)(=O)c2ccccc2)cc1)C(F)(F)F (stereo unspecified)	i	-9.5%	-5.7	13.3	-23.8%	0.6%
O=C(NCC1=C(c2cccc3ccccc23)C[C@@H]2CC[C@H]1N2Cc1ccco1)c1ccncc1	i	/	11.2	-4.1	-35.2%	-3.2%
CS(=O)(=O)c1ccc(C2=C(CNC(=O)c3cccs3)[C@H]3CC[C@@H](C2)N3CCOc2ccccc2)cc1	i	/	-102.7*	-93.9*	16.6%	-1.1%
O=C(NCC1=C(c2cccc3ccccc23)C[C@@H]2CC[C@H]1N2Cc1ccco1)c1cccs1	i	/	?	-108.7*	16.7%	-2.2%
Cc1nc2cc(F)ccc2n1C1CCN(Cc2nnnn2CCc2ccccc2)CC1	i	-0.7%	41.6	-29.3	4.5%	-3.6%
